The values that follow come from PubChem BioAssay (NCATS).

Assay [1] in a line: AP1 Signaling Pathway (AID 357; active = well fitted curve in either direction with a large enough effect, not every such curve was filed as active; note: % is set by controls: 0 for no effect and ±100 for the full control effect). The method, boiled down: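 ME-180 cells with beta-lactamase reporter under AP-1 response element, stimulated with EC50 EGF; compounds tested in titration series, 5 h at 37 °C. CCF4 substrate added 2.5 h at room temperature; 460/530 nm emission ratio gave %activity and AC50.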
A short description of assay [2]: Stat Signaling Pathway (AID 446; active = well fitted curve in either direction with a large enough effect, not every such curve was filed as active;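 note: ME-180 cervical cancer cells given 40 pM IL-6 alongside compound; SIE-controlled beta-lactamase reporter measured as 460/530 nm FRET emission ratio; % is set by controls: 0 for no effect and ±100 for the full control effect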). The procedure, abridged: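 Screening format detects activators and inhibitors alike: ME-180 SIE-bla cells stimulated at 40 pM IL-6 for 5 hrs with compound, then dual-emission beta-lactamase read at 405 nm excitation.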
In assay [3] the target is Glucocorticoid receptor (Homo sapiens) (UniProt P04150). Briefly: GR-GFP Redistribution (AID 450;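 active = compounds whose dose series gives a full or clear partial fitted curve of increased nuclear translocation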; note: potency is the fitted concentration of half-maximal effect). As to conditions: U2OS GR-GFP nuclear translocation, laser cytometry, 2 h.
Glucocorticoid receptor (Homo sapiens), sequence (P04150 whole entry, looked up, the tested form may be a part): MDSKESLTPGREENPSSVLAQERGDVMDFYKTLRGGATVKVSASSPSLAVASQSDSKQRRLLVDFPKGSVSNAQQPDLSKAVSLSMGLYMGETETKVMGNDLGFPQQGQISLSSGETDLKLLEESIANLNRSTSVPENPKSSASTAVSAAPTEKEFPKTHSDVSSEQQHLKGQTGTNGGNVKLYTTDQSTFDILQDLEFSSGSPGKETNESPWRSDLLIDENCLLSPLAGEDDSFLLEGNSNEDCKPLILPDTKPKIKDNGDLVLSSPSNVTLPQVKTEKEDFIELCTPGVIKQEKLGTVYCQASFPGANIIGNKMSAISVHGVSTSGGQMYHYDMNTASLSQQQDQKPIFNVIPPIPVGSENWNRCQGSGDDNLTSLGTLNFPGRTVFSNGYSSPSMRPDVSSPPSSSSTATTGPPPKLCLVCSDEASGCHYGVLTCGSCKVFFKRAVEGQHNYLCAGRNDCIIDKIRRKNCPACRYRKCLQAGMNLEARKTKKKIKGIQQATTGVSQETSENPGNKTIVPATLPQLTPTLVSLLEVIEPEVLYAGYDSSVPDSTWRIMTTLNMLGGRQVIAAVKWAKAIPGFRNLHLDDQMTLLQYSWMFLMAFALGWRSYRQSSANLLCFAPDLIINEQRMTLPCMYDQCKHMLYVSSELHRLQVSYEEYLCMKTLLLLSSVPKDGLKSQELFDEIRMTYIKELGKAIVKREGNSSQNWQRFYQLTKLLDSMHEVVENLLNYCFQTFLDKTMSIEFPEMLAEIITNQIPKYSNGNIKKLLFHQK
Assay [4] deals with Mitogen-activated protein kinase 10 (Mus musculus) (UniProt Q61831). Briefly: JNK3 AlphaScreen Assay (AID 530; active = well fitted curve in either direction with a large enough effect, not every such curve was filed as active;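 note: kinase came from lysate of stimulated human HepG2 cells; signal reports phosphorylation of biotinylated GST-cJun 1-79 at Ser73 with 10 µM ATP; % is set by controls: 0 for no effect and ±100 for the full control effect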). The procedure, abridged:
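JNK3 came from HepG2 lysates pre-activated with IL-1beta and TNF-alpha and phosphorylated biotinylated GST-cJun (1-79) at 10 uM ATP, pH 7.6, room temperature. Compounds were titrated. AlphaScreen signal used anti-phospho-cJun (Ser73) antibody.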
A general note: Alpha assays give light when donor and acceptor beads are brought close together.

Assay [5] is described as follows: qHTS Assay for Lipid Storage Modulators (AID 1519; calls by dose curve). The following applies: Drosophila S3 cells, BODIPY lipid droplet/cell ratio, laser cytometry, cells loaded with oleic acid. The method, boiled down:
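Cells seeded at 5,000 per well were treated with compounds over a concentration series and loaded with oleic acid (400 uM, as added). Lipid droplet fluorescence (488 nm excitation, 500-530 nm channel) was read by laser-scanning cytometry and normalized to 20 uM Triacsin C.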
Background: qHTS replaces the single test concentration by a dilution series.

Assay [6] deals with Ubiquitin carboxyl-terminal hydrolase 1 (Homo sapiens) (UniProt O94782). Kind of assay: Inhibitors of USP1/UAF1: Pilot qHTS (AID 504865).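 Note: rhodamine fluorescence freed from ubiquitin-rhodamine substrate followed over time; top concentration of the series differs between compounds; % is set by controls: 0 for no effect and ±100 for the full control effect; nearly all actives have a fitted effect of over 35% in size.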 The method, boiled down: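 In 50mM HEPES pH 7.8 containing 0.5mM EDTA, 1mM TCEP, 0.1 mg/ml BSA and 0.01% Tween-20, 1nM USP1/UAF1 is exposed to compound for 15 min, then Ub-Rho (150nM final) is added and fluorescence is read over time.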
Ubiquitin carboxyl-terminal hydrolase 1 (Homo sapiens), sequence (O94782 whole entry, looked up): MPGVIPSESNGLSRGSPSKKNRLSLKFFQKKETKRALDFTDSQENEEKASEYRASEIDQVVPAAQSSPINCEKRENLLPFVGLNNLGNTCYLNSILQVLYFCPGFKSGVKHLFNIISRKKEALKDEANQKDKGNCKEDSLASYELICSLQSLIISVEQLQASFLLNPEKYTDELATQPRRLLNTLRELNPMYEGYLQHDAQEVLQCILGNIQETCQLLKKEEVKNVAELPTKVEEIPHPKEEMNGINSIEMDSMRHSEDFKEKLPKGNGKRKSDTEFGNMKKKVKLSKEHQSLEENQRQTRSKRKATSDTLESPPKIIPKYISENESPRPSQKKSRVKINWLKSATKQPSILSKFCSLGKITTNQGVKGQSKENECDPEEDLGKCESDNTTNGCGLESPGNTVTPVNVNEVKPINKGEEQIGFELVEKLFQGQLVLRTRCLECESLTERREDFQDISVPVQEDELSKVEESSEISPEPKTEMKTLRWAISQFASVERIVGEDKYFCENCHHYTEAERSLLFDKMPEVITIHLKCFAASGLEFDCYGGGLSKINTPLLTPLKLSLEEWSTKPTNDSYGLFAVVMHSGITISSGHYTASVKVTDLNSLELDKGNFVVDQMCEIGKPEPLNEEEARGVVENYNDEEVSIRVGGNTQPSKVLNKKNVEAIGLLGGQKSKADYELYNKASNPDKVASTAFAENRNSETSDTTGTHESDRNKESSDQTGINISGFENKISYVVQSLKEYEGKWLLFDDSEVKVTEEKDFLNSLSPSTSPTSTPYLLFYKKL
The target in assay [7] is Glucocorticoid receptor (Homo sapiens) (UniProt P04150). Briefly: GR-EFC Redistribution (AID 451; calls by dose curve; note: potency is the fitted concentration of half-maximal effect). The following applies: CHO-K1 GR-EFC translocation, beta-gal luminescence, 2 h. The method, boiled down:
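CHO-K1 cells stably expressing nuclear-localized β-gal enzyme acceptor and GR fused C-terminally to the enzyme donor fragment; ligand-driven nuclear translocation restores β-gal by complementation. Compounds titrated up to 46 uM final, 2 h at 37 °C; luminescence read.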

Assay [8] addresses 3',5'-cyclic-AMP phosphodiesterase 4B (Homo sapiens) (UniProt Q07343). Kind of assay: qHTS Assay for Inhibitors of PDE-IV (AID 607; active = well fitted activation curve with a large enough effect in the main read-out, with a control signal flat, not every such curve was filed as active; note: % of control where 0% means no effect). The procedure, abridged: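 The readout is membrane depolarisation from a cAMP-sensing CNG channel, detected with a potential dye at ex 535/em 590. Cells were HEK293-derived (endogenous PDE-IV) at 1000 cells/well, titrated up to 22.9 uM final.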
Assay [9] in a line: qHTS profiling for inhibitors of Plasmodium falciparum proliferation (AID 504749).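 Note: 0% = DMSO vehicle and full inhibition = artemisinin control; nearly all actives have a fitted effect of over 60% in size.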 The following applies: P. falciparum in erythrocytes, SYBR Green DNA, 72 h. The method, boiled down:
(§1)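 P. falciparum-infected erythrocytes (0.3% parasitemia, 2.5% hematocrit final) were exposed to compounds for 72 h at 37 C in 5% CO2, then lysed with SYBR Green buffer overnight at room temperature; parasite DNA fluorescence was normalized to artemisinin and DMSO controls.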

In a further assay the test system is C2A. The description is as above. As to conditions: P. falciparum in erythrocytes, SYBR Green DNA, 72 h; series mostly up to 12.8 µM. The method, boiled down: as §1
The subject of the next assay is CP191. The description is as above. The following applies: P. falciparum in erythrocytes, SYBR Green DNA, 72 h; series mostly up to 12.8 µM. The procedure, abridged: as §1
For another assay, the system named is CP217. The assay is described as above. As to conditions: P. falciparum in erythrocytes, SYBR Green DNA, 72 h; series mostly up to 12.8 µM. The procedure, abridged: as §1
A further assay deals with CP238. The description is as above. The following applies: P. falciparum in erythrocytes, SYBR Green DNA, 72 h; series mostly up to 12.8 µM. The method, boiled down: as §1
For another assay, the system named is CP250. The assay is described as above. The following applies: P. falciparum in erythrocytes, SYBR Green DNA, 72 h; series mostly up to 12.8 µM. The procedure, abridged: as §1
A further assay relates to CP256. The assay is described as above. As to conditions: P. falciparum in erythrocytes, SYBR Green DNA, 72 h; series mostly up to 12.8 µM. The method, boiled down: as §1
In another assay the test system is FAB9. Described as above. The following applies: P. falciparum in erythrocytes, SYBR Green DNA, 72 h; series mostly up to 12.8 µM. The method, boiled down:
as §1

The next assay has as its system JCK. The description is as above. The following applies: P. falciparum in erythrocytes, SYBR Green DNA, 72 h; series mostly up to 12.8 µM. The procedure, abridged:
as §1

Another assay concerns PC49. The description is as above. As to conditions: P. falciparum in erythrocytes, SYBR Green DNA, 72 h; series mostly up to 12.8 µM. The procedure, abridged: as §1
The test system of the next assay is SC27B. The description is as above. The following applies: P. falciparum in erythrocytes, SYBR Green DNA, 72 h; series mostly up to 12.8 µM. The method, boiled down: as §1
Assay [10] in a line: NFAT Signaling Pathway (AID 444; active = well fitted curve in either direction with a large enough effect, not every such curve was filed as active;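 note: carbachol stimulus at about its EC50 of 1 µM final; % is set by controls: 0 for no effect and ±100 for the full control effect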). The following applies: Jurkat NFAT-bla M1, carbachol, beta-lactamase ratio, 5 h; at 17.2 µM (top of the series) unless noted. The method, boiled down:
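Jurkat cells carrying an NFAT-driven β-lactamase reporter and co-transfected muscarinic M1 receptor were treated with compound plus carbachol (1 uM final, an EC50 level) for 5 h at 37 °C. CCF4 loading followed for 1 h at RT; 460/530 nm ratio gave %activity.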

Where [11] appears, read: measured here: cell count channel max response.
Setting [12] is: measured here: lipid channel max response.
The mark [13] stands for this setting: at 28.7 µM (top of the series), parasite line A.
[14] abbreviates: at 28.7 µM (top of the series), parasite line B.

Molecules are shown by their SMILES. Inconclusive results are not listed. Calls of active or inactive are those of the source. Unless noted, calls come from the whole dose curve; as a rule, active = well fitted inhibition curve with a large enough effect; inconclusive = small, poorly fitted or top-dose-only effect; inactive = flat fitted curve, though single readings scatter.

3',5'-cyclic-AMP phosphodiesterase 4B (Homo sapiens), sequence (Q07343 whole entry, looked up): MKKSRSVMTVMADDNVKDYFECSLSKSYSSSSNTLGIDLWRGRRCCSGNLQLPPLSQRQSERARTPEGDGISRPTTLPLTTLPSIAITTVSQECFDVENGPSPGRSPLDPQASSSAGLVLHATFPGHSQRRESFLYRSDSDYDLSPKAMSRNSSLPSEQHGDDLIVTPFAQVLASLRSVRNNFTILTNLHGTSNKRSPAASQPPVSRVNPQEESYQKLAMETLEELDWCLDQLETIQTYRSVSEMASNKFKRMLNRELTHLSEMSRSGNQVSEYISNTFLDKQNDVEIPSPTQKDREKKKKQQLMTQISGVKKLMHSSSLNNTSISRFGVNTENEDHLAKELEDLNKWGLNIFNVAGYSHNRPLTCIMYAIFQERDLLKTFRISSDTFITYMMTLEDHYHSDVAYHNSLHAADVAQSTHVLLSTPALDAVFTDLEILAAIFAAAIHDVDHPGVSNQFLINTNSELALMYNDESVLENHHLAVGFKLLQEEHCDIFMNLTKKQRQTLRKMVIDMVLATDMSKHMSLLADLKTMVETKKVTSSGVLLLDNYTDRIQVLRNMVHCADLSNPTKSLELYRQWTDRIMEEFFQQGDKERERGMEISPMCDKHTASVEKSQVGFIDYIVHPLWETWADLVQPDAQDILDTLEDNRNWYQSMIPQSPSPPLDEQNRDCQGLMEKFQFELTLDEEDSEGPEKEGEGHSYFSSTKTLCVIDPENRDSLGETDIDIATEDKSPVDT

`C#C[C@]1(O)CC[C@@H]2[C@H]3CCC4=Cc5oncc5C[C@]4(C)[C@@H]3CC[C@@]21C`: the compound was classed as inactive in assay [1] and in assay [2]. In addition, the Potency in assay [3] was > 20.6 µM (inactive). Moreover, the Potency result in [4] and in assay [6] was “inactive” in each case. The activity change, negative = inhibition in assay [5] (at 25.7 µM (top of the series)) was -2.17% (inactive). Moreover, the figures for the max response in assay [5] (setting [11]) and in assay [5] (setting [12]) were -23.2% and -23.4%, respectively.

In the case of `CS(=O)(=O)Nc1cccc(-c2nc(Nc3ccccc3)c3ccccc3n2)c1`, in assay [1], the call was inactive. Also, the Potency in assay [7] was > 46 µM (inactive). In addition, the Potency entry in assay [4] was “inactive”. The activity change, negative = inhibition in [5] (at 57.5 µM (top of the series)) was 7.97% (inactive). Further, the values for the max response in assay [5] (setting [11]) and in assay [5] (setting [12]) were -5.28% and 2.43%, respectively.

In the case of `CN(C)CCOC(=O)[C@@H](c1ccccc1)C1(O)CCCC1`, the compound was classed as inactive in [1], in assay [2] and in assay [8]. In addition, the Potency in assay [3] was > 20.6 µM (inactive). For the same compound, the Potency entry (in assay [4]; in assay [6]; with C2A; with CP191; in the assay with CP217; in the assay on CP238) was “inactive” each time. Further, the Potency result in the assay on CP250, in the assay with CP256, in the assay on FAB9, in the assay with JCK, with PC49 and in the assay with SC27B was “inactive” in each case. Also, the activity change, negative = inhibition in assay [5] (at 25.7 µM (top of the series)) is -1.19% (inactive). Moreover, the max response in assay [5] (setting [11]) was determined as 2.88%; in [5] (setting [12]), 1.92%. The figures for the activity, negative = inhibition in [9] (setting [13]) and in assay [9] (setting [14]) were 22.6% (inactive) and 8.77% (inactive), respectively.

On to `NCc1ccccc1CC(=O)N[C@@H]1C(=O)N2C(C(=O)O)=C(CSc3nnnn3CC(=O)O)CS[C@@H]12`, for which the call in assay [1], in assay [2] and in [8] was inactive. Also, the Potency in [3] is > 20.6 µM (inactive). For the same compound, the Potency result (in [4]; in the assay with C2A; in the assay on CP191; in the assay on CP217; with CP238; with CP250) was “inactive” each time. Besides, the Potency entry with CP256, with FAB9, in the assay on JCK, with PC49 and with SC27B was “inactive” in each case. Further, in [5] (at 25.7 µM (top of the series)), the activity change, negative = inhibition was -0.0833% (inactive). Further, the max response in assay [5] (setting [11]) is -14.4%; in [5] (setting [12]) it was -13.9%. The activity, negative = inhibition in assay [9] (at 12.8 µM (top of the series), parasite line A) was 1.91% (inactive); in assay [9] (at 12.8 µM (top of the series), parasite line B), -4.65% (inactive).

For `CNCCC=C1c2ccccc2C=Cc2ccccc21`, the outcome in [1] and in [2] was inactive. The Potency in [3] was > 20.6 µM (inactive). Moreover, the Potency entry in assay [4] and in assay [6] was “inactive” throughout. The activity change, negative = inhibition in assay [5] (at 25.7 µM (top of the series)) was -3.6% (inactive). In addition, the max response in assay [5] (setting [11]) is -2.2%; in assay [5] (setting [12]), -8.1%.

In the case of `O=C1O[C@@H]([C@@H](O)CO)[C@@H](O)[C@H]1O`, the outcome in assay [1], in assay [2] and in assay [8] was inactive. Also, the activity change, negative = inhibition in [10] was -7.5% (inactive); in [5] (at 25.7 µM (top of the series)), -0.208% (inactive). Also, the Potency in assay [3] and in [7] was > 20.6 µM (inactive) in each case. Besides, the max response turned out to be 8.38% in [5] (setting [11]) and 7.66% in [5] (setting [12]). Besides, the Potency entry (in assay [6]; with C2A; in the assay with CP191; in the assay on CP217; in the assay on CP238; with CP250) was “inactive” throughout. Also, the Potency entry with CP256, in the assay on FAB9, with JCK, in the assay with PC49 and with SC27B was “inactive” throughout. Moreover, the activity, negative = inhibition was -5.65% (inactive) in [9] (setting [13]) and 14.7% (inactive) in assay [9] (setting [14]).
